The values below come from PMC11006913.

Common to all, as to assay: PBM; 200 nM protein, PBS
Holding throughout (conditions): dsDNA, one strand shown

Assay [1] has as its target SHOX (Homo sapiens, UniProt O15266 103-189).
Assay [2] has as its target SHOX (Homo sapiens, UniProt O15266 103-189, R173C).
For assay [3], the target named is PROP1 (Homo sapiens, UniProt O75360 56-141).
The target of assay [4] is PROP1 (Homo sapiens, UniProt O75360 56-141, R99H).
For assay [5], the target named is PROP1 (Homo sapiens, UniProt O75360 56-141, F88S).
PROP1 (Homo sapiens, UniProt O75360 56-141, F88S), sequence (O75360 56-141 F88S): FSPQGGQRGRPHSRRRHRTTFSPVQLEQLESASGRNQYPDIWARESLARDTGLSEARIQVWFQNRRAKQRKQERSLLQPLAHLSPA
Assay [6] concerns the target CRX (Homo sapiens, UniProt O43186 26-111).
The target in assay [7] is CRX (Homo sapiens, UniProt O43186 26-111, R41L).
CRX (Homo sapiens, UniProt O43186 26-111, R41L), sequence (O43186 26-111 R41L): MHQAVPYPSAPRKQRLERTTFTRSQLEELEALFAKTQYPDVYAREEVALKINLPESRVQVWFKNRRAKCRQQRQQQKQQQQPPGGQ
The target of assay [8] is NKX3-2 (Homo sapiens, UniProt P78367 192-278, P234S).
NKX3-2 (Homo sapiens, UniProt P78367 192-278, P234S), sequence (P78367 192-278 P234S): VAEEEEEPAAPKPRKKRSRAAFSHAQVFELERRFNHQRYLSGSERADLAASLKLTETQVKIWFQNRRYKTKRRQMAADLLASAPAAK
Assay [9] has as its target NKX3-2 (Homo sapiens, UniProt P78367 192-278).
In assay [10] the target is VAX1 (Homo sapiens, UniProt Q5SQQ9 86-172).
VAX1 (Homo sapiens, UniProt Q5SQQ9 86-172), sequence (Q5SQQ9 86-172): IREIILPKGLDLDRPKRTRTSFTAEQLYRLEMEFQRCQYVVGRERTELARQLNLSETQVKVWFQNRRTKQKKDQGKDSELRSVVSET
In assay [11] the target is VAX1 (Homo sapiens, UniProt Q5SQQ9 86-172, K157R).
VAX1 (Homo sapiens, UniProt Q5SQQ9 86-172, K157R), sequence (Q5SQQ9 86-172 K157R): as the sequence (Q5SQQ9 86-172) above, with K72R counted along it
Assay [12] deals with T1, VENTX (Homo sapiens, UniProt O95231 78-163, R121Q).
T1 sequence: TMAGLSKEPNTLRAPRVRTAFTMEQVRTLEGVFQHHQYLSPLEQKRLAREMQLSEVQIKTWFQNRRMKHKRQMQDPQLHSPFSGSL

For assay [13], the target named is HOXB6 (Homo sapiens, UniProt P17509 132-218, K202E).
HOXB6 (Homo sapiens, UniProt P17509 132-218, K202E), sequence (P17509 132-218 K202E): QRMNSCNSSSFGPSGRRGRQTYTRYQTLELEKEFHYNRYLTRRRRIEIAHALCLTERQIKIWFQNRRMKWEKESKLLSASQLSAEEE
The target of assay [14] is CRX (Homo sapiens, UniProt O43186 26-111, E42D).
CRX (Homo sapiens, UniProt O43186 26-111, E42D), sequence (O43186 26-111 E42D): as the sequence (O43186 26-111 R41L) above, with L16R, E17D counted along it
For assay [15], the target named is MSX2 (Homo sapiens, UniProt P35548 130-214).
MSX2 (Homo sapiens, UniProt P35548 130-214), sequence (P35548 130-214): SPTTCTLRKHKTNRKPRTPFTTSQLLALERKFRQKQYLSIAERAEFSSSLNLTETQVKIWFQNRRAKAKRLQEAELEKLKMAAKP
In assay [16] the target is MSX2 (Homo sapiens, UniProt P35548 130-214, F161Y).
MSX2 (Homo sapiens, UniProt P35548 130-214, F161Y), sequence (P35548 130-214 F161Y): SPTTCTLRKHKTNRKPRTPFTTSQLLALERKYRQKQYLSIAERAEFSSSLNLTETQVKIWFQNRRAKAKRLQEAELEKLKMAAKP
For assay [17], the target named is HOXB6 (Homo sapiens, UniProt P17509 132-218).
HOXB6 (Homo sapiens, UniProt P17509 132-218), sequence (P17509 132-218): as the sequence (P17509 132-218 K202E) above, with E71K counted along it
Assay [18] deals with T2, VENTX (Homo sapiens, UniProt O95231 78-163, Y115F).
T2 sequence: T1 sequence with Y38F, Q44R

Assay [19] has as its target VAX1 (Homo sapiens, UniProt Q5SQQ9 86-172, T142I).

Numbering of substitutions follows the chain as printed.

SHOX (Homo sapiens, UniProt O15266 103-189, R173C), sequence (O15266 103-189 R173C): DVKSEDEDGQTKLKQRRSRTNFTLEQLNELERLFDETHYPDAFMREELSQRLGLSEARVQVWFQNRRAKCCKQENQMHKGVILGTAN
PROP1 (Homo sapiens, UniProt O75360 56-141, R99H), sequence (O75360 56-141 R99H): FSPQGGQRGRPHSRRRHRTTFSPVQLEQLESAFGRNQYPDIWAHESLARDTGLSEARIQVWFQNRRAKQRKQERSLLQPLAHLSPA
CRX (Homo sapiens, UniProt O43186 26-111), sequence (O43186 26-111): as the sequence (O43186 26-111 R41L) above, with L16R counted along it
PROP1 (Homo sapiens, UniProt O75360 56-141), sequence (O75360 56-141): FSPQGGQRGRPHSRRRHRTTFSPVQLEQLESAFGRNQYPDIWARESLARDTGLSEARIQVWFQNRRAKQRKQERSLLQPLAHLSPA
SHOX (Homo sapiens, UniProt O15266 103-189), sequence (O15266 103-189): as the sequence (O15266 103-189 R173C) above, with C71R counted along it
NKX3-2 (Homo sapiens, UniProt P78367 192-278), sequence (P78367 192-278): as the sequence (P78367 192-278 P234S) above, with S43P counted along it
VAX1 (Homo sapiens, UniProt Q5SQQ9 86-172, T142I), sequence (Q5SQQ9 86-172 T142I): as the sequence (Q5SQQ9 86-172) above, with T57I counted along it

Consider CGAGCGCA, for which the binding signal with SHOX [1] was 7.22 upbm affinity estimate (log intensity, higher = more binding, comparable within an allelic series); in the assay with SHOX [2], 7.31 upbm affinity estimate (log intensity, higher = more binding, comparable within an allelic series).

With CTCTCCTC, the binding signal with SHOX [1] is 7.22 upbm affinity estimate (log intensity, higher = more binding, comparable within an allelic series); in the assay with SHOX [2] it was 7.21 upbm affinity estimate (log intensity, higher = more binding, comparable within an allelic series).

In the case of CACCGGGG, the binding signal in the assay with SHOX [1] is 7.32 upbm affinity estimate (log intensity, higher = more binding, comparable within an allelic series); with SHOX [2], 7.13 upbm affinity estimate (log intensity, higher = more binding, comparable within an allelic series); in the assay with PROP1 [3] it was 6.79 upbm affinity estimate (log intensity, higher = more binding, comparable within an allelic series); in the assay with PROP1 [4] it was 6.87 upbm affinity estimate (log intensity, higher = more binding, comparable within an allelic series); with PROP1 [5] it was 6.47 upbm affinity estimate (log intensity, higher = more binding, comparable within an allelic series).

As for TAACCTTA, the binding signal with CRX [6] was 9.78 upbm affinity estimate (log intensity, higher = more binding, comparable within an allelic series).

CTTGGCCC: the binding signal is 7.14 upbm affinity estimate (log intensity, higher = more binding, comparable within an allelic series) with SHOX [1] and 7.2 upbm affinity estimate (log intensity, higher = more binding, comparable within an allelic series) with SHOX [2].

Turning to CCCCTTCC, the binding signal was 7.19 upbm affinity estimate (log intensity, higher = more binding, comparable within an allelic series) with SHOX [1] and 7.03 upbm affinity estimate (log intensity, higher = more binding, comparable within an allelic series) with SHOX [2].

For CTCCTCCC, the binding signal with SHOX [1] was 7.03 upbm affinity estimate (log intensity, higher = more binding, comparable within an allelic series); with SHOX [2], 7.12 upbm affinity estimate (log intensity, higher = more binding, comparable within an allelic series).

For the sequence CCTCGGAG, the binding signal with SHOX [1] is 7.14 upbm affinity estimate (log intensity, higher = more binding, comparable within an allelic series); in the assay with SHOX [2], 7.17 upbm affinity estimate (log intensity, higher = more binding, comparable within an allelic series).

For the sequence CGGTTGCC, the binding signal is 7.18 upbm affinity estimate (log intensity, higher = more binding, comparable within an allelic series) with SHOX [1] and 7.25 upbm affinity estimate (log intensity, higher = more binding, comparable within an allelic series) with SHOX [2].

GAACGCGC: the binding signal was 7.22 upbm affinity estimate (log intensity, higher = more binding, comparable within an allelic series) in the assay with SHOX [1] and 7.23 upbm affinity estimate (log intensity, higher = more binding, comparable within an allelic series) in the assay with SHOX [2].

Consider CCGGCGTC, for which the binding signal was 7.01 upbm affinity estimate (log intensity, higher = more binding, comparable within an allelic series) with SHOX [1] and 7.17 upbm affinity estimate (log intensity, higher = more binding, comparable within an allelic series) with SHOX [2].

CCGGGAAA: the binding signal with SHOX [1] was 7.25 upbm affinity estimate (log intensity, higher = more binding, comparable within an allelic series); in the assay with SHOX [2] it was 7.26 upbm affinity estimate (log intensity, higher = more binding, comparable within an allelic series).

For GCTAATAC, the binding signal in the assay with SHOX [1] is 9.1 upbm affinity estimate (log intensity, higher = more binding, comparable within an allelic series); with CRX [7] it was 10.9 upbm affinity estimate (log intensity, higher = more binding, comparable within an allelic series).

With AGGTCCCC, the binding signal is 7.19 upbm affinity estimate (log intensity, higher = more binding, comparable within an allelic series) with SHOX [1] and 7.17 upbm affinity estimate (log intensity, higher = more binding, comparable within an allelic series) with SHOX [2].

Consider GCCAGGGA, for which the binding signal was 7.22 upbm affinity estimate (log intensity, higher = more binding, comparable within an allelic series) with SHOX [1] and 7.13 upbm affinity estimate (log intensity, higher = more binding, comparable within an allelic series) with SHOX [2].

With CCGTGGCC, the binding signal with SHOX [1] was 7.18 upbm affinity estimate (log intensity, higher = more binding, comparable within an allelic series); with SHOX [2], 7.22 upbm affinity estimate (log intensity, higher = more binding, comparable within an allelic series).

Consider GCATGGCC, for which the binding signal was 7.2 upbm affinity estimate (log intensity, higher = more binding, comparable within an allelic series) with SHOX [1] and 7.2 upbm affinity estimate (log intensity, higher = more binding, comparable within an allelic series) in the assay with SHOX [2].

Turning to CCGCGGCC, the binding signal with SHOX [1] is 7.18 upbm affinity estimate (log intensity, higher = more binding, comparable within an allelic series); with SHOX [2], 7.17 upbm affinity estimate (log intensity, higher = more binding, comparable within an allelic series).

For CCAGGGCG, the binding signal is 7.04 upbm affinity estimate (log intensity, higher = more binding, comparable within an allelic series) in the assay with SHOX [1]; 7.02 upbm affinity estimate (log intensity, higher = more binding, comparable within an allelic series) with SHOX [2]; 6.67 upbm affinity estimate (log intensity, higher = more binding, comparable within an allelic series) in the assay with PROP1 [3]; 6.55 upbm affinity estimate (log intensity, higher = more binding, comparable within an allelic series) with PROP1 [4]; 6.42 upbm affinity estimate (log intensity, higher = more binding, comparable within an allelic series) in the assay with PROP1 [5]; 10.3 upbm affinity estimate (log intensity, higher = more binding, comparable within an allelic series) with NKX3-2 [8]. For the same sequence, the binding signal with NKX3-2 [9] was 10.2 upbm affinity estimate (log intensity, higher = more binding, comparable within an allelic series).

In the case of GGCCCAGA, the binding signal with SHOX [1] is 7.17 upbm affinity estimate (log intensity, higher = more binding, comparable within an allelic series); with SHOX [2] it was 7.12 upbm affinity estimate (log intensity, higher = more binding, comparable within an allelic series).

As for CCACCTCG, the binding signal with SHOX [1] was 7.13 upbm affinity estimate (log intensity, higher = more binding, comparable within an allelic series); in the assay with SHOX [2] it was 7.18 upbm affinity estimate (log intensity, higher = more binding, comparable within an allelic series).

For CAACCAGC, the binding signal in the assay with SHOX [1] is 7.2 upbm affinity estimate (log intensity, higher = more binding, comparable within an allelic series); with SHOX [2] it was 7.18 upbm affinity estimate (log intensity, higher = more binding, comparable within an allelic series).

Consider CCTTTCCC, for which the binding signal with SHOX [1] is 7.21 upbm affinity estimate (log intensity, higher = more binding, comparable within an allelic series); with SHOX [2] it was 7.11 upbm affinity estimate (log intensity, higher = more binding, comparable within an allelic series); with PROP1 [3], 6.78 upbm affinity estimate (log intensity, higher = more binding, comparable within an allelic series); with PROP1 [4], 6.87 upbm affinity estimate (log intensity, higher = more binding, comparable within an allelic series); with PROP1 [5], 6.77 upbm affinity estimate (log intensity, higher = more binding, comparable within an allelic series).

In the case of GACAGCCC, the binding signal in the assay with SHOX [1] is 7.16 upbm affinity estimate (log intensity, higher = more binding, comparable within an allelic series); in the assay with SHOX [2], 7.16 upbm affinity estimate (log intensity, higher = more binding, comparable within an allelic series).

Take CGGCCTGA: the binding signal with SHOX [1] was 7.33 upbm affinity estimate (log intensity, higher = more binding, comparable within an allelic series); in the assay with SHOX [2], 7.17 upbm affinity estimate (log intensity, higher = more binding, comparable within an allelic series).

For GCCTATTA, the binding signal is 10.8 upbm affinity estimate (log intensity, higher = more binding, comparable within an allelic series) with SHOX [1] and 8.45 upbm affinity estimate (log intensity, higher = more binding, comparable within an allelic series) in the assay with SHOX [2].

For the sequence CCAATCAC, the binding signal with SHOX [1] was 8.6 upbm affinity estimate (log intensity, higher = more binding, comparable within an allelic series); with SHOX [2], 7.61 upbm affinity estimate (log intensity, higher = more binding, comparable within an allelic series); in the assay with VAX1 [10] it was 8.98 upbm affinity estimate (log intensity, higher = more binding, comparable within an allelic series); in the assay with VAX1 [11], 8.89 upbm affinity estimate (log intensity, higher = more binding, comparable within an allelic series).

For the sequence CGCTACCC, the binding signal with SHOX [1] was 7.24 upbm affinity estimate (log intensity, higher = more binding, comparable within an allelic series); with SHOX [2], 7.33 upbm affinity estimate (log intensity, higher = more binding, comparable within an allelic series).

For the sequence CCAGATTA, the binding signal with CRX [6] was 13 upbm affinity estimate (log intensity, higher = more binding, comparable within an allelic series); in the assay with VENTX [12] it was 10 upbm affinity estimate (log intensity, higher = more binding, comparable within an allelic series); with HOXB6 [13] it was 9.66 upbm affinity estimate (log intensity, higher = more binding, comparable within an allelic series); in the assay with CRX [14], 13 upbm affinity estimate (log intensity, higher = more binding, comparable within an allelic series); in the assay with MSX2 [15], 11.3 upbm affinity estimate (log intensity, higher = more binding, comparable within an allelic series); with MSX2 [16], 11.1 upbm affinity estimate (log intensity, higher = more binding, comparable within an allelic series). Also, the binding signal with CRX [7] was 12.7 upbm affinity estimate (log intensity, higher = more binding, comparable within an allelic series); in the assay with HOXB6 [17], 10.3 upbm affinity estimate (log intensity, higher = more binding, comparable within an allelic series).

For ACAGATTA, the binding signal is 12.8 upbm affinity estimate (log intensity, higher = more binding, comparable within an allelic series) with CRX [6]; 10.5 upbm affinity estimate (log intensity, higher = more binding, comparable within an allelic series) with VENTX [12]; 10.5 upbm affinity estimate (log intensity, higher = more binding, comparable within an allelic series) with VENTX [18]; 12.7 upbm affinity estimate (log intensity, higher = more binding, comparable within an allelic series) with CRX [14]; 10 upbm affinity estimate (log intensity, higher = more binding, comparable within an allelic series) with VAX1 [10]; 9.28 upbm affinity estimate (log intensity, higher = more binding, comparable within an allelic series) with VAX1 [19]. For the same sequence, the binding signal in the assay with CRX [7] is 12.6 upbm affinity estimate (log intensity, higher = more binding, comparable within an allelic series); with VAX1 [11], 9.72 upbm affinity estimate (log intensity, higher = more binding, comparable within an allelic series).
